Test results from PubChem BioAssay (Tox21).
Where “and” joins values, the source holds several entries; their conditions need not be identical. Equal entries are not always repeated. Records with an inconclusive call do not appear. Where a call stands in place of a potency, no number is given. Calls of active or inactive are those of the source. Calls follow the shape of the dose curve; as a rule, active = well fitted activation curve with a large enough effect in the repeat runs; inconclusive = weak or mixed curves, or effect the other way; inactive = no such curve, though single readings can be large or run the other way.

Test: qHTS assay to identify small molecule agonists of the retinoic acid receptor (RAR) signaling pathway (AID 1159553)
Settings: C3RL4 RARE luciferase reporter, agonist, 6 h; series mostly up to 73.3 µM
From the text: National Center for Advancing Translational Sciences [NCATS] NIH Chemical Genomics Center [NCGC] U.S. Environmental Protection Agency [EPA] National Institutes of Environmental Health Sciences [NIEHS] National Toxicology Program [NTP] Assay overview: All-trans Retinoic acid (atRA) is the potent natural metabolite of retinol and plays an important role in normal embryonic development and maintenance of cellular phenotype in adult animals. atRA is the activating ligand for the retinoic acid receptors (RARs) which form heterodimers with retinoid X receptors (RXRs) on the retinoic acid response element (RARE). Through activation of the RAR/RXRs nuclear receptors, atRA regulates the transcription of a large number of protein-coding genes and regulatory RNAs. Intracellular levels of atRA are controlled by the retinol signaling pathway (RSP) that regulates the biosynthesis and catabolism of atRA to maintain physiological levels. Chemicals that interfere with the RSP can cause abnormal intracellular levels of atRA and therefore are potential developmental toxicants. To assess compounds for the potential adverse effect on embryonic development through interfering with retinol signaling, a cell-based RARE luciferase reporter gene assay was used. C3RL4 cell line (OARSA/CFSAN/FDA, Laurel, MD) was used to screen Tox21 10K compound library for identifying activators of the RSP.
Assay Protocol Summary: C3RL4 cells were seeded at 1,000/well in 5 uL of assay medium into white solid 1,536-well tissue culture plates (Greiner Bio-One North America Inc. Monroe, NC) using a Multidrop Combi (Thermo Scientific, Waltham, MA) dispenser. After incubation at 37 C and 5% CO2 for an overnight, 23 nL of compounds dissolved in DMSO, positive control or DMSO only were transferred by a Pintool station (Kalypsys, San Diego, CA). After 6 hr incubation at 37 C and 5% CO2, 5 uL of Amplite Luciferase reagent (AAT Bioquest Inc. Sunnyvale, CA) was added to each assay plate using a Flying Reagent Dispenser (FRD) (Aurora Discovery, San Diego, CA). Luminescence was quantified on a ViewLux plate reader (PerkinElmer, Waltham, MA) after 30 min incubation at room temperature.
Potency is read from the fitted curve at half-maximal effect.

| SMILES | Potency | activation |
| --- | --- | --- |
| Nc1nc2c(ncn2COC(CO)CO)c(=O)[nH]1 | inactive | – |
| O=c1cc(-c2ccccc2)oc2ccccc12 | 3.44 µM (active) and 858 nM (active) | – |
| OC[C@]1(O)OC[C@@H](O)[C@H](O)[C@@H]1O | inactive | – |
| CCCCCSCCCCC | inactive | – |
| C=C(C)C(=O)OCCCCCCCC(C)C | inactive | – |
| FC1(F)C(F)(F)C(F)(F)C2(F)C(F)(F)C(F)(F)C(F)(F)C(F)(F)C2(F)C1(F)F (stereo not given) | inactive | – |
| Cc1[nH]c(=O)c(C#N)cc1-c1ccc2nccn2c1 | inactive | – |
| Cc1ccc(=O)n(-c2ccccc2)c1 | inactive | – |
| CC(=O)OCC(CCn1cnc2cnc(N)nc21)COC(C)=O | inactive | – |
| CCOc1ccc(C(=O)OCCN(CC)CC)cc1 | inactive | – |
| O=C(O)c1ccccc1OP(=O)(O)O | inactive | – |
| O=C(O)CNC(=O)c1ccc([N+](=O)[O-])cc1 | inactive | – |
| ClC(Cl)(Br)Br | inactive | – |
| Cc1cc2c(cc1S(N)(=O)=O)S(=O)(=O)CCC2 | inactive | – |
| NS(=O)(=O)c1cc(C(=O)O)cc(N2CCCC2)c1Oc1ccccc1 | inactive | – |
| C=C(C)CS(=O)(=O)O | inactive | – |
| CCC(=O)OC(C)c1ccccc1 (stereo not given) | inactive | – |
| CS(=O)(=O)O | inactive | – |
| NS(=O)(=O)c1cc2c(cc1Cl)NC(C1CC3C=CC1C3)NS2(=O)=O (stereo not given) | inactive | – |
| O=C(O)CCCl | inactive | – |

| SMILES | Potency | activation |
| --- | --- | --- |
| CN1CCC(=C2c3ccccc3CC(=O)c3sccc32)CC1 | inactive | – |
| CCCC(=O)O[C@]1(C(=O)CO)CC[C@H]2[C@@H]3CCC4=CC(=O)CC[C@]4(C)[C@H]3[C@@H](O)C[C@@]21C | inactive | – |
| O=C(O)CN(CCOCCOCCN(CC(=O)O)CC(=O)O)CC(=O)O | – | 2.01% [at 0.756 µM] (inactive) |
| CCOC(=O)[C@H](CCc1ccccc1)N[C@@H](C)C(=O)N1[C@H](C(=O)O)C[C@@H]2CCC[C@@H]21 | inactive | – |
| C=COCC1CCC(CO)CC1 (stereo not given) | inactive | – |
| CCn1nc(C(=O)O)c(=O)c2cc3c(cc21)OCO3 | inactive | – |
| CCCCOCCOCCOCc1cc2c(cc1CCC)OCO2 | inactive | – |
| O=C1CCCN1C1CCCCC1 | inactive | – |
| c1ccc([C@H]2CN3CCSC3=N2)cc1 | inactive | – |
| C1CN(CCOCCN2CCOCC2)CCO1 | inactive | – |
| O=c1n(CCO)c(=O)n(CCO)c(=O)n1CCO | inactive | – |
| CCN1CCC[C@H]1CNC(=O)c1cc(S(N)(=O)=O)ccc1OC | inactive | – |
| CCCCOCCOCCOCCCC | inactive | – |
| Oc1ccc(C2CNCCc3c2cc(O)c(O)c3Cl)cc1 (stereo not given) | inactive | – |
| Nc1c2c(nc3ccccc13)CCCC2O (stereo not given) | inactive | – |
| NC(=O)COCCN1CCN(C(c2ccccc2)c2ccc(Cl)cc2)CC1 (stereo not given) | inactive | – |
| Brc1c(NC2=NCCN2)ccc2nccnc12 | inactive | – |
| Cc1c(O)cccc1O | inactive | – |
| OC1CCCCC1c1ccccc1 (stereo not given) | inactive | – |
| CCCCCCCCCCCCCCCCC | inactive | – |
